About 1,100 (1.7%) of roughly 63,000 compounds were called active. The full list was thinned out, with actives kept by preference. Results with a measured potency or affinity are listed apart. Values without a mark were called inactive.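 How the source made its calls: active means compounds whose percent cytotoxicity in the single-dose primary screen, scaled between solvent and toxic-drug controls, exceeds 50; inactive means the rest.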
Assay: viability loss of HPDE-C7K cells – cell-based, fluorescence, HTS, primary screen (AID 431);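 further: 0% = DMSO solvent wells and 100% = doxorubicin-treated wells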
Conditions: HPDE-C7K KRASV12 cells, Alamar Blue viability, 48 h; at 10 µM; hits give high values

Compared with `O=C(CCN1CCCC1)Nc1cccc(Br)c1`, `Cn1cnc2c(N3CCCCC3)nccc21` is higher in cytotoxicity: 3.2% for the first, 3.7% for the second.

Going from `Cc1ccc(C)c(NC(=O)CN(C)S(=O)(=O)c2ccc(F)cc2)c1` to `CCOC(=O)c1[nH]c(C)c(C(=O)Nc2ccc(F)cc2)c1C`, the cytotoxicity falls from -4.8% to -5.4%.

First: O=C(NCCc1cn2ccccc2n1)c1ccc(Br)o1
Second: Cc1ccccc1-c1nc(CS(=O)(=O)CC(=O)NCc2ccc3c(c2)OCO3)c(C)o1
The cytotoxicity of the first is lower: -1.7% for the first, 14.4% for the second.

Going from `Cc1nc(NS(=O)(=O)c2cccs2)c2c3c(sc2n1)CCC3` to `O=C(Nc1ncnc2sc3c(c12)CCC3)c1ccco1`, the cytotoxicity falls from 10.8% to 10.7%.

Compared with `COc1ccc(C2N(c3ccc(F)cc3)C(=O)C3CCCN32)cc1` (configuration not stated), `CCOc1ccc(Nc2cc(C)nc(N3CCOCC3)n2)cc1` is lower in cytotoxicity: -2.8% for the first, -19.5% for the second.

Compared with `CCOC(=O)C1CCCN(C(=O)c2ccc(CS(=O)(=O)Cc3ccccc3C)o2)C1` (configuration not stated), `CCOC(=O)c1[nH]c(C)c(C(=O)Nc2ccccc2C)c1C` is higher in cytotoxicity: 16.4% for the first, 45.7% for the second.

Going from `CCC(C)[C@@H](C(=O)Nc1ccc(OC)c(OC)c1)N1Cc2ccccc2C1=O` (some centres not stated) to `CCOC(=O)c1[nH]c(C)c(C(=O)Nc2ccc(Cl)cc2)c1C`, the cytotoxicity rises from -0.4% to 10.1%.

Compared with `c1cncc(Nc2nc(-c3cccnc3)cs2)c1`, `CCN(C(=O)CSc1nnc(Cn2nnc3ccccc32)o1)c1nc(-c2ccccc2)cs1` is lower in cytotoxicity: 15% for the first, -0.5% for the second.

Compared with `CCN(C(C)=O)c1nnc(CSc2nc3ccccc3s2)s1`, `COCCn1c(SCC(=O)Nc2nc(C)c(Cl)cc2Cl)nc2ccccc21` is lower in cytotoxicity: 23.5% for the first, -6.8% for the second.

First: O=C(Nc1ccccc1C(=O)NCc1ccco1)c1ccco1
Second: CC1(C)Cc2c(C#N)c(N3CCN(C(=O)c4ccco4)CC3)nc(-c3ccco3)c2CS1
The cytotoxicity of the first is lower: 7.2% for the first, 44.2% for the second.

Compared with `N=c1n(CCN2CCOCC2)c2ccccc2n1CC(O)COc1ccccc1` (configuration not stated), `COCCn1c(Cc2ccccc2)nnc1SCC(=O)NC(C)C` is lower in cytotoxicity: -9.7% for the first, -14.6% for the second.

Going from `CCCc1nc(NCc2ccco2)c(C#N)c2c1COC(C)(C)C2` to `CCOC(=O)c1cnc(SCC(=O)Nc2sc(C)c(C)c2C#N)nc1N`, the cytotoxicity falls from 1.1% to -2.2%.

First: O=C(Cn1c(=O)n2ncnc2c2c3c(sc21)CCCC3)c1ccccc1
Second: O=c1n(Cc2ccccc2Cl)c2sc3c(c2c2ncnn12)CCCC3
The cytotoxicity of the first is lower: -20.6% for the first, -12.2% for the second.

For `CCOC(=O)c1[nH]c(C)c(C(=O)OCC)c1C`, the cytotoxicity was -10%.

For `O=S(=O)(Nc1ncnc2sc3c(c12)CCC3)c1ccc(Cl)s1`, the cytotoxicity was 50.7% (active).
For `CCN(C(=O)c1ccc(C(C)(C)C)cc1)c1nnc(Cn2nnc3ccccc32)s1`, the cytotoxicity was 88.4% (active).
For `CCCCc1nc(NCCNC(=O)c2ccco2)c(C#N)c2c1CSC(C)(C)C2`, the cytotoxicity was 80.9% (active).
For `CCOC(=O)c1[nH]c(C)c(C(=O)Nc2cc(Cl)ccc2C)c1C`, the cytotoxicity was 55% (active).
With `CCOC(=O)c1[nH]c(C)c(C(=O)c2cc(F)ccc2F)c1C` the cytotoxicity was 70.6% (active).

Reference: PubChem BioAssay AID431 (Sanford-Burnham Center for Chemical Genomics, 2006)
